Test results as given in the supplement of paper PMC6555819.

Experiments:
Test in all cases: PBM binding z-score (relative to random genomic background probes); higher = stronger binding; sequences stand for … in GC…GCGATTGACAGCGTAGAATGAAGG
[1] = system: FXR:RXRa (NR concentration 270 nM, RXRa partner concentration 90 nM)
Outline: (§1)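 For binding z-scores, the reference was random background probes on custom Agilent 4×180K protein-binding microarrays. These arrays were incubated 1 h with ligand-free nuclear receptor dimers in PBS pH 7.4, 2% milk, 0.02% Triton X-100, 1 mM DTT, 0.2 mg/mL BSA and 0.4 mg/ml salmon testes DNA. Fluorescence was scanned after antibody detection of each partner (one per run) and regression-normalized.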

[2] = system: LXRa:RXRa (NR concentration 270 nM, RXRa partner concentration 90 nM)
Outline: as §1

[3] = system: LXRa homodimer (NR concentration 270 nM)
Outline: as §1

[4] = system: LXRb:RXRa (NR concentration 270 nM, RXRa partner concentration 90 nM)
Outline: as §1

[5] = system: LXRb homodimer (NR concentration 270 nM)
Outline: as §1

[6] = system: PPARa:RXRa (NR concentration 270 nM, RXRa partner concentration 90 nM)
Outline: as §1

[7] = system: PPARg:RXRa 270nM:90nM, anti-RXR (NR concentration 270 nM, RXRa partner concentration 90 nM)
Outline: as §1

[8] = system: PPARg:RXRa 30nM:10nM, anti-RXR (NR concentration 30 nM, RXRa partner concentration 10 nM)
Outline: as §1

[9] = system: PPARg:RXRa 90nM:30nM, anti-RXR (NR concentration 90 nM, RXRa partner concentration 30 nM)
Outline: as §1

[10] = system: PPARg:RXRa DBDmut IVT, anti-RXR (DBD mutation: RXRa K156A/R161A, NR concentration 270 nM, RXRa partner concentration 90 nM)
Outline: as §1

[11] = system: PPARg:RXRa IVT, anti-PPARg (NR concentration 270 nM, RXRa partner concentration 90 nM)
Outline: as §1

[12] = system: PPARg DBDmut:RXRa IVT, anti-PPARg (DBD mutation: PPARg1 K132A/R137A, NR concentration 270 nM, RXRa partner concentration 90 nM)
Outline: as §1

[13] = system: PPARg DBDmut IVT, anti-PPARg (DBD mutation: PPARg1 K132A/R137A, NR concentration 270 nM)
Outline: as §1

[14] = system: PPARg homodimer (NR concentration 180 nM)
Outline: as §1

[15] = system: PXR:RXRa (NR concentration 270 nM, RXRa partner concentration 90 nM)
Outline: as §1

[16] = system: PXR homodimer (NR concentration 270 nM)
Outline: as §1

[17] = system: RARa:RXR (NR concentration 270 nM, RXRa partner concentration 90 nM)
Outline: as §1

[18] = system: RARa homodimer (NR concentration 270 nM)
Outline: as §1

[19] = system: RARb:RXRa (NR concentration 270 nM, RXRa partner concentration 90 nM)
Outline: as §1

Sequence	PBM binding z-score [1]	PBM binding z-score [2]	PBM binding z-score [3]	PBM binding z-score [4]	PBM binding z-score [5]	PBM binding z-score [6]	PBM binding z-score [7]	PBM binding z-score [8]	PBM binding z-score [9]	PBM binding z-score [10]	PBM binding z-score [11]	PBM binding z-score [12]	PBM binding z-score [13]	PBM binding z-score [14]	PBM binding z-score [15]	PBM binding z-score [16]	PBM binding z-score [17]	PBM binding z-score [18]	PBM binding z-score [19]
CAAAGTAGGTCACGAAAGGTCAAAGTCGAATGAC	7.64	8.17	8.05	7.39	2.7	6.63	8.58	7.11	8.91	8.95	9.16	2.49	0.871	5.21	7.05	2.22	7.43	4.05	5.68
ATATGTAGGTTAGCTGGGGTCATTCCGACTAGGC	4.03	5.97	3.23	4.79	1.3	5.14	5.12	2.35	4.36	6.8	5.93	1.65	0.994	3.16	6.18	3.73	5.3	0.761	2.99
GATACAGGGTGAGCTAGAGGCCAGAGTATGGAAA	-0.454	-0.464	-0.638	-0.678	-1.4	0.23	-0.0418	-0.29	-0.422	0.274	0.614	-0.0983	-0.828	-0.261	-0.31	-0.845	0.0105	-0.483	0.744
ATCTCTAGGTCAAAGTTCAGTGAATCCCGAGGAT	5.79	6.34	6.95	4.67	3.69	6.3	9.63	10.4	10.7	6.47	6.91	3.49	3.22	3.06	5.29	2.76	6.71	1.52	4.58
CGTCCAAGGTCAGAGAGGTCAGTGTATGCCGAGT	6.02	5.1	3.33	4.4	0.458	4.71	3.98	0.927	2.53	2.75	3.39	-0.0469	0.446	3.62	5.92	12.1	5.19	1.5	5.16
AGAATGGGGTTAAGATCAGGGAAACAGAATACAT	4.23	3.54	0.59	4.19	2.1	5.62	4.5	2.12	3.37	3.55	3.66	1.77	1.97	2.18	2.98	2.24	3.46	1.79	2.47
TAGCCTAGGTCATGGGCCTGTATACCACGCGAAC	4.51	3.39	0.196	2.64	-0.604	4.12	3.29	0.751	2.07	1.69	3.19	0.382	-0.135	1.45	1.82	-0.611	3.17	0.359	3.97
TTACCAAGGTGAAGGTCGTGGATCCCTCTGTAGA	1.6	1.33	0.0601	1.45	-0.935	3.03	4.71	2.78	4.4	2.23	3.55	-0.363	0.188	0.731	1.53	-0.1	2.38	-0.307	2.4
AGTAAAAGTTCACTAGGTAACGTAAGATTCAGCT	4.14	4.44	3.1	2.6	1.17	4.32	5	2.09	4.23	2.43	4.33	0.938	1.34	2.48	3.04	2.08	2.39	1.61	4.39
TTACCAAGGTAAAAGGTCGTTGATGCACGCCTTG	2.52	2.49	0.274	2.25	0.0385	4.46	6.8	5.65	6.87	0.76	3.59	0.399	0.573	1.67	3.07	0.505	4.08	0.101	2.28
TCTTGTTGATCAAAGGTTAAGAAAGCCGAAGCCT	1.37	2.26	0.368	2.11	0.469	3.71	6.29	5.57	6.85	1.8	2.11	1.32	0.442	1.36	1.74	0.07	2.31	0.624	2.04
CCTACTGGGCCAAGCTCATTGATCAGTCAAAGCA	-0.645	-0.823	-0.557	-0.699	-1.01	0.0972	0.223	-0.794	-0.165	4.44	2.91	-0.901	-1.44	-0.727	-0.626	-0.809	-0.399	-1.2	-0.112
CGAACTAGGTCAGAGCAGGACAGTGAAGGATGAT	1.33	0.722	-0.112	0.261	-0.67	3.19	5.01	2.43	4.19	7.51	7.58	2.72	2.03	0.79	1.15	-0.0767	1.54	-0.158	2.94
CTAACTAGGTCACCGGAAGGTCAAAGTCCGCATG	6.39	6.17	5.51	5.57	1.15	6.52	8.19	6.41	7.67	8.81	9.32	3.69	4.14	5.86	6.02	2.05	7.24	1.84	5.55
TGAATGAGGTGAAAGATCAGGGAACGTGGCGTCG	1.19	1.1	-0.421	0.428	0.209	4.52	6.92	6.44	7.54	3.85	5	2.22	0.574	0.746	0.587	-0.0848	1.8	-0.562	1.48
CCAGACAGGTGAAAGGTAACTCCGTCTGGTACGC	0.568	0.648	-0.506	0.857	-0.698	3.32	5.65	3.94	5.52	1.67	2.94	-0.44	-0.311	1.15	0.836	-0.734	1.5	0.043	1.23
ACTTGGAGGACAAAGGTCAGAGCTACGCCAGTGA	4.75	4.49	1.97	3.58	0.676	5.71	9.07	8.21	10.6	2.6	5.22	1.39	1.18	4.64	4.33	0.449	5.83	2.6	4.72
ATCGAAAGGTCGAAGGTGAGTACACCCACCCGAA	4.49	3.49	0.413	2.92	0.705	4.68	4.86	2.04	3.87	0.019	2.74	1.5	0.329	1.98	3.49	0.469	4.08	1.18	3.9
ATCGAACGGTCGAGGTGAGTATAGAGAAAGGGAA	-0.0198	-0.0653	-0.353	-0.34	-0.587	0.105	-0.114	-0.342	-0.333	-0.731	0.523	0.835	-0.166	0.13	-0.26	-0.544	-0.1	-0.343	1.19
CCTACTGGGCCAAAGGTCATAGATTCCAATGCTC	4.64	4.61	3.46	4.47	0.244	6.34	10.5	11	11.5	5.3	7.19	0.0659	-0.0407	4.53	5.14	1.46	6.41	1.47	4.4
CGCACTAGGTCATTGACAGGACAGTGAATAGTAA	4.64	3.31	0.73	2.31	0.424	4.38	5.96	3.36	5.26	8.05	8.26	3.67	3.71	2.42	1.82	0.54	2.55	0.834	3.81
ATAGAAAGGTCGAAGGTGAGTATACCCACCCGAA	4.15	3.25	0.28	2.61	0.606	4.56	5.47	2.38	4.64	0.0338	2.05	1.17	0.496	1.85	2.82	0.22	4.08	0.667	3.64
AATACAGGGTCACTAGGTCAGAGTAGGTACGAAT	6.69	5.67	2.22	4.43	1.37	6.03	7.62	4.74	7.08	5.74	6.99	2.72	2.61	4.65	4.34	1.23	5.62	1.85	4.67
ACTCGGAGGATAAAGGTCAGAGCTACGCCAGTGA	3.3	3.42	1.27	2.83	0.273	4.23	6.4	5	6.8	0.595	3.02	-0.0489	0.296	4.61	3.25	0.221	4.24	2.08	4.01
ACTAGTAGGCCAAGGGTCACTCAAGATTAGTCCG	2.69	2.91	0.417	2.98	0.0422	5.64	9.26	10.9	10.4	5.4	6.33	0.82	1.01	2.17	3.24	-0.0548	4.2	0.166	3.61
ATACGTAGGTTATCGGGTCATTCAGTTTGCGCAT	3.01	3.2	1.41	2.88	1.18	3.58	3.39	0.883	2.46	3.06	3.95	1.74	0.954	2.79	3.74	8.01	3.84	0.759	2.59
AAAATGAGGTTAAGATCAGGGAAACAGAATACAT	2.83	2.62	0.171	2.1	0.347	4.04	2.67	1.16	2.41	3.27	3.78	1.96	0.972	1.85	1.26	0.646	2.48	0.889	2.04
CAAACTAGGTCACGAGGTCAAAGTCCGCTTCCCG	7.24	6	5.08	5.41	1.09	6.85	8.27	7.29	8.74	8.56	9.04	2.5	3.48	3.45	6.15	3.42	6.91	1.34	5.48
ACTAGAAGGCCAAGGGTCACTCAAGATTAGTCCG	3.27	3.28	0.426	3.25	-0.267	4.51	7.08	5.69	7.96	0.756	3.55	0.734	-0.0604	5	3.73	0.235	5.15	1.18	3.92
CAAAGTAGGTCAAGGTCAAAGTCGGTTTGTGCCA	6.64	5.74	4.44	4.67	1.7	6.22	8.02	7.19	8.49	8.64	9.04	5.79	3.56	4.77	5.48	2.55	5.94	2.15	5.07
